Source: PubChem BioAssay
Shown are actives, neighbours in structure and some others; about 1.7% of the full set was active somewhere.
ZTA DNA inh: ZTA (EBV) inhibition in EBNA-1 counter-screen | 0.15% of 320,000 active | ZTA-DNA binding, fluorescence polarization | inhibition, % at 11 µM | AID 2234 | P03206; in the data active means inhibition above about 33%
LYPLA2 inh: blocks human lysophospholipase 2, a PME1 counter-screen. recombinant LYPLA2, FP-Rh probe fluorescence polarization. inhibition, % at 5.9 µM. AID 2177. O95372. 0.38% of 320,000 active;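 active means inhibition above the screen-wide mean plus 3 SD, limit set per campaign, cut at about 26% in these data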;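 further: 0% = LYPLA2 with DMSO and 100% = wells lacking LYPLA2 enzyme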
Target sequence (O95372 whole entry, looked up): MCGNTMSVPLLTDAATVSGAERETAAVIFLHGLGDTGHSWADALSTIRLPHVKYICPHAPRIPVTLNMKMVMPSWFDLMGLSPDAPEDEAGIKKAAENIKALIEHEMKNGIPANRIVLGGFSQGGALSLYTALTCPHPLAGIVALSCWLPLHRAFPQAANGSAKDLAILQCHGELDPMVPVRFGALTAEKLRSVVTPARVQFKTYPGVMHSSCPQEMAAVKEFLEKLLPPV
EBNA-1 inhibitor: blocks EBNA-1 binding to DNA; EBNA-1 DNA binding, fluorescence polarization; AID 1950; inhibition, % at 14.8 µM; 0.34% of 300,000 active; in the data active means inhibition above about 28%
LYPLA1 inh: blocks human lysophospholipase 1, a PME1 counter-screen | inhibition, % at 5.9 µM | AID 2174 | recombinant LYPLA1, FP-Rh probe fluorescence polarization | O75608 | 0.16% of 320,000 active;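 active means inhibition above the mean of all tested compounds plus 3 SD, set per campaign, cut at about 14% in these data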;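 further: inhibitors block serine hydrolase probe labeling of LYPLA1 so polarization falls; 0% = enzyme with DMSO and 100% = wells lacking LYPLA1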
Target sequence (O75608 whole entry, looked up): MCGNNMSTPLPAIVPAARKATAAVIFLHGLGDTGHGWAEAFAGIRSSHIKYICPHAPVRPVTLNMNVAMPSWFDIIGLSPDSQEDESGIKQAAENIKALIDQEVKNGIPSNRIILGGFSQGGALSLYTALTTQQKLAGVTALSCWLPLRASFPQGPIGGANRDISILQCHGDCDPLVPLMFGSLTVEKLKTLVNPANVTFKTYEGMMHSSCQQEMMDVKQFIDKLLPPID
PAD4 inh: inhibitors of human PAD4 | Q9UM07 | recombinant PAD4, RCA probe fluorescence polarization | inhibition, % at 6.36 µM | 0.41% of 330,000 active | AID 485272;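 active means percent inhibition above a cutoff equal to the mean of all tested compounds plus 3 SD, cut at about 15% in these data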;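 further: 0% = PAD4 with RCA probe and DMSO and 100% = probe without PAD4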
GSTO1 inh: counter-screen for RBBP9 inhibitors: inhibitors of human GSTO1. 1.1% of 300,000 active. inhibition, % at 5.96 µM. recombinant GSTO1, activity-based probe fluorescence polarization. AID 1974;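 active means inhibition above the campaign mean inhibition plus 3 SD, cut at about 35% in these data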;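 further: 0% = GSTO1-1 with DMSO and 100% = wells lacking GSTO1-1 enzyme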
The depositor's hits bear a star.

How did NS(=O)(=O)c1ccc(Nc2ccc([N+](=O)[O-])c3nonc23)cc1 do in these assays?
ZTA DNA inh: -3.0; LYPLA2 inh: 2.8; EBNA-1 inhibitor: 3.2; LYPLA1 inh: -0.2; PAD4 inh: -3.5; GSTO1 inh: 36.7*

How did O=C(O)c1cc(-c2ccc(/C=c3\sc4nc5ccc(Br)cc5n4c3=O)o2)ccc1Cl do in these assays?
ZTA DNA inh: -0.5; LYPLA2 inh: 3.0; EBNA-1 inhibitor: -0.9; LYPLA1 inh: 7.4; PAD4 inh: -3.4; GSTO1 inh: 40.9*

How did Cc1nn(C)c(C)c1N1C(=O)c2cccc3c(N)ccc(c23)C1=O do in these assays?
ZTA DNA inh: 4.7; LYPLA2 inh: 12.9; EBNA-1 inhibitor: 9.2; LYPLA1 inh: 11.3; PAD4 inh: 31.2*; GSTO1 inh: 11.8

What do the screens show for `O=C1CCC([N+](=O)[O-])C(c2ccccc2C(F)(F)F)N1` (stereo not drawn)?
ZTA DNA inh: -8.0; LYPLA2 inh: 4.4; EBNA-1 inhibitor: -1.3; LYPLA1 inh: 2.6; PAD4 inh: 1.5; GSTO1 inh: 2.0

How did CCOC(=O)[C@@H]1[C@H]2COc3cc(OC)ccc3[C@H]2N2C(=O)N(c3ccc(C)cc3)C(=O)[C@@]12C do in these assays?
ZTA DNA inh: 10.5; LYPLA2 inh: 3.0; EBNA-1 inhibitor: -2.9; LYPLA1 inh: -1.1; PAD4 inh: -3.8; GSTO1 inh: -3.0

How did CCOC(=O)Cn1ccc(NC(=O)COc2ccc(F)cc2F)n1 do in these assays?
ZTA DNA inh: -12.4; LYPLA2 inh: -8.1; EBNA-1 inhibitor: 0.0; LYPLA1 inh: -5.4; PAD4 inh: -0.4; GSTO1 inh: 0.7

Results for Oc1c(Cl)cc(Cl)cc1Sc1cc(Cl)cc(Cl)c1O ?
ZTA DNA inh: 13.8; LYPLA2 inh: 3.8; EBNA-1 inhibitor: 17.7; LYPLA1 inh: -9.9; PAD4 inh: -3.4; GSTO1 inh: 56.6*

Results for Cc1occc1-c1nnc(SCC(=O)c2ccc(F)cc2)o1 ?
ZTA DNA inh: -25.7; LYPLA2 inh: 4.8; EBNA-1 inhibitor: 4.2; LYPLA1 inh: 0.2; PAD4 inh: 2.2; GSTO1 inh: 36.1*

What do the screens show for `O=C(Nc1ccc(Nc2ccccc2)cc1)c1ccc(Cl)cc1`?
ZTA DNA inh: -10.9; LYPLA2 inh: -7.9; EBNA-1 inhibitor: 0.8; LYPLA1 inh: -6.7; PAD4 inh: 0.8; GSTO1 inh: 1.9

How did O=C(CSc1ccc2ccccc2c1)NCCc1ccc(O)c(O)c1 do in these assays?
ZTA DNA inh: -12.4; LYPLA2 inh: 4.4; EBNA-1 inhibitor: -4.3; LYPLA1 inh: 2.4; PAD4 inh: -1.3; GSTO1 inh: 52.4*

Results for N=C1/C(=C/c2ccc(-c3cccc(C(=O)O)c3)o2)C(=O)N=C2SC=C(c3ccccc3)N12 ?
ZTA DNA inh: 34.8*; LYPLA2 inh: -20.9; EBNA-1 inhibitor: 59.8*; LYPLA1 inh: -17.6; PAD4 inh: -12.4; GSTO1 inh: -23.5

Results for COc1ccc(CCNC(=O)C(C)SCc2ccccc2)cc1 (stereo not drawn) ?
ZTA DNA inh: 12.2; LYPLA2 inh: -0.1; EBNA-1 inhibitor: 6.4; LYPLA1 inh: 1.1; PAD4 inh: -9.7; GSTO1 inh: -1.5

Results for CN(C)S(=O)(=O)c1cccc(-n2sc3ccccc3c2=O)c1 ?
ZTA DNA inh: -13.5; LYPLA2 inh: 0.2; EBNA-1 inhibitor: -17.6; LYPLA1 inh: 2.8; PAD4 inh: 26.7*; GSTO1 inh: -7.3

What do the screens show for `CCN(CC(=O)Nc1c(F)cccc1F)C(=O)c1nc2nccc(C)n2n1`?
ZTA DNA inh: 11.3; LYPLA2 inh: -1.6; LYPLA1 inh: 0.1; PAD4 inh: 6.0

What do the screens show for `CCOC(=O)c1cc(-c2ccccc2)sc1NC(=O)COC(=O)c1cccc(S(N)(=O)=O)c1`?
ZTA DNA inh: 19.5; LYPLA2 inh: -8.1; EBNA-1 inhibitor: 76.8*; LYPLA1 inh: -4.2; PAD4 inh: 2.2; GSTO1 inh: -1.8

How did Cc1csc(NC(=O)C2CCCN(S(=O)(=O)c3ccc(Br)s3)C2)n1 (stereo not drawn) do in these assays?
ZTA DNA inh: 0.6; LYPLA2 inh: -3.5; EBNA-1 inhibitor: -11.2; LYPLA1 inh: -1.6; PAD4 inh: -2.9; GSTO1 inh: 46.4*

What do the screens show for `CN(C)C(=O)c1ccc2c(c1[N+](=O)[O-])C(=O)c1ccccc1C2=O`?
ZTA DNA inh: -9.1; LYPLA2 inh: 14.3; EBNA-1 inhibitor: -5.4; LYPLA1 inh: 5.3; PAD4 inh: -2.3; GSTO1 inh: 36.0*
